TIM10 inh: growth inhibitors of TIM10 yeast strain; S. cerevisiae TIM10 strain growth, BacTiter-Glo luminescence, 24 h; inhibition, % at 10 µM; hit rate 1.4% among 330,000; AID 463195;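 active = inhibition of 40% or more at the single tested concentration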;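 note: wild-type TIM10 isogenic control strain grown at permissive 25 °C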
PfHsp90 set2: reduces growth (ATP signal) of yeast expressing P. falciparum Hsp90; hit rate 0.32% among 310,000; S. cerevisiae expressing PfHsp90, BacTiter-Glo ATP, 48 h; yeast lacking PDR1 and PDR3 efflux regulators; AID 504621; inhibition, % at 9.4 µM;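 active = every replicate shows inhibition above about 80%, whatever the replicate mean, limit read from the data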;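 note: 0% = DMSO neutral controls and 100% = 20 µM radicicol positive controls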
tim10-1 inh: tim10-1 yeast growth inhibition; inhibition, % at 20 µM; AID 463190; S. cerevisiae tim10-1 ts strain growth, BacTiter-Glo, 24 h; hit rate 2.2% among 330,000;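 active = inhibition of at least 40%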;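 note: mutant grown at 25 °C; 0% = DMSO wells with yeast and 100% = wells holding no yeast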
tim23-1 inh: tim23-1 yeast growth inhibition. S. cerevisiae tim23-1 growth, BacTiter-Glo luminescence, 24 h. inhibition, % at 20 µM. hit rate 1.3% among 330,000. AID 463212;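 active = growth inhibition of the mutant yeast at or above 50%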;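 note: temperature-sensitive mutant grown at 25 °C; plate controls were DMSO-treated mutant yeast for no effect and medium wells lacking yeast for full effect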
SKKanGAS inh: SKKanGAS growth inhibition | AID 1662 | S. pyogenes SKKanGAS, kanamycin growth, BacTiter-Glo, 6 h | inhibition, % at 7.5 µM | hit rate 1.3% among 300,000;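 active = mean replicate score, as percent of positive control median, at least 50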;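 note: strain carries kanamycin resistance gene driven by streptokinase promoter and grows in 40 µg/ml kanamycin; loss of luminescence reflects streptokinase promoter inhibition or plain growth inhibition; 0% = median of DMSO wells and 100% = positive control at its reference dose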
tim10-1 confirm: confirmation of tim10-1 mutant yeast growth inhibitors | shares compounds with tim10-1 inh | S. cerevisiae tim10-1 ts strain growth, BacTiter-Glo, 24 h | AID 463213 | inhibition, % at 20 µM | hit rate 56% among 7,400;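 active = inhibition of yeast growth at or above a set limit in either of two repeat tests at 20 µM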;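 note: tim10-1 mutant grown at permissive 25 °C to find synthetic lethal compounds; 0% = DMSO yeast wells and 100% = medium wells without yeast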
* marks the source's active call; other numbers are inactive results; . = not tested or not shown. The list is not random: actives were taken first. Their share in the collection is about 4.4%.

SMILES	TIM10 inh	PfHsp90 set2	tim10-1 inh	tim23-1 inh	SKKanGAS inh	tim10-1 confirm
Cc1cc(Cl)ccc1OCCCC(=O)N1CCOCC1	8	.	42*	19	6	29
CC(C)(C)CNC(=O)c1cccc2c1C(=O)c1ccc(-c3cc4ccccc4o3)cc1S2(=O)=O	-11	-2	1	-1	.	.
CN(CC(=O)Nc1ccc(Cl)c(Cl)c1)C1CCCCC1	3	5	20	14	0	.
Cc1ccc(-c2ccc([C@H]3[C@H]4C=CC[C@@H](C)[C@@H]4C(=O)N3Cc3ccccc3)c(F)c2)cc1	6	3	-5	11	40	.
C/C(=N/Nc1nc(-c2ccc(Cl)cc2)cs1)c1cccs1	17	1	45*	-1	-1	13
Cc1ccc(-n2nnnc2CNC(=O)c2ccc([N+](=O)[O-])o2)cc1C	32	-14	43*	27	-2	31*
CCOc1cc(N2CCOCC2)c(OCC)cc1NC(=O)c1ccc(S(=O)(=O)N2CC(C)OC(C)C2)cc1 (centres undefined)	.	5	.	.	.	.
O=C(CSc1nnc(COc2ccc(F)cc2)o1)N1c2ccccc2CCc2ccccc21	8	.	42*	25	2	16
CCN(CC(=O)Nc1c(F)cccc1F)C(=O)c1ccc(N2C(=O)c3ccccc3C2=O)cc1	3	.	15	18	-3	.
c1ccc(-c2nc3ccccn3c2NCc2ccc3c(c2)OCO3)cc1	27	-30	37	34	-3	.
O=C(c1ccco1)N1CCN(c2ncnc3scc(-c4cccs4)c23)CC1	10	31	46*	38	2	30
O=Cc1ccc(OC(=O)c2cc(Cl)nc3ccccc23)cc1	14	-1	44*	27	11	21
O=S(=O)(Nc1nc(-c2sccc2Cl)cs1)c1cc(Cl)ccc1Cl	33	-55	43*	37	85*	13
O=C(N=Nc1c(O)[nH]c2ccccc12)Nc1ccccc1	.	-5	.	.	.	.
S=c1[nH]nc(CSCc2ccccc2Cl)n1-c1ccccc1	15	26	46*	23	-5	37*
COc1ccc(CCC(=O)NCC23CC4CC(CC(C4)C2)C3)cc1	27	-8	32	37	-5	.
N[C@@H](Cc1cc(I)c(Oc2cc(I)c(O)c(I)c2)c(I)c1)C(=O)O	-10	.	-2	0	19	.
COc1cc(/C=C(\C#N)C(=O)NCC2CCCO2)ccc1OCC(N)=O (centres undefined)	-3	.	18	4	4	.
Cc1cccc2nc(-c3cccnc3)c(NCCC(C)C)n12	23	-61	46*	40	4	40*
COc1ccc(CCNC(=O)c2ccc(OCC(=O)N3CCOCC3)c(OC)c2)cc1OC	1	-7	-10	0	-4	.
COCc1nnc(NC(=O)c2ccc(S(=O)(=O)N3CCCc4ccccc43)cc2)o1	3	9	12	12	21	.
CCN1C[C@@H]2[C@@H]3C(=O)N(C)C(=O)[C@@H]3[C@](Cc3ccccc3)(C1=O)N2C(=O)c1ccc(Br)cc1	.	8	.	.	.	.
CC(C)OC(=O)c1ccc2nc3ccccc3nc2c1	2	-102	41*	20	15	11
O=C(Nc1nnc(N2CCCCCC2)s1)c1cc(-c2ccc(Br)cc2)on1	1	31	12	22	26	.
CCOC(=O)C1=NN(C(=O)Cc2ccccc2)C(O)(c2ccc(Cl)cc2)C1 (centres undefined)	24	0	42*	43	-4	32*
SMILES	TIM10 inh	PfHsp90 set2	tim10-1 inh	tim23-1 inh	SKKanGAS inh	tim10-1 confirm
O=C(/C=C/c1cccs1)Nc1cccc(NC(=O)/C=C/c2cccs2)n1	31	-16	40*	35	40	11
CC(C)c1ccc(NC(=O)CN2C(=O)COc3ccc(S(=O)(=O)N4CCOCC4)cc32)cc1	-1	2	1	-21	1	.
C=CCNC(=S)NNc1nc(Nc2ccccc2)nc(N2CCCCC2)n1	14	-16	35	14	8	.
CCC(=O)Nc1nnc(S(=O)(=O)N2CCc3ccccc32)s1	1	-13	49*	7	6	6
CCOC(=O)C1(S(=O)(=O)c2ccccc2)CCN(Cc2ccc(Cl)cc2)CC1	24	23	48*	43	0	20
Oc1ccccc1C=NCCN1CCN(CCN=Cc2ccccc2O)C1c1ccccc1O (centres undefined)	.	15	.	.	.	.
CC(CNC(=O)COc1ccccc1)OC(=O)Nc1ccc(Cl)c(Cl)c1 (centres undefined)	33	5	50*	41	-2	43*
CN(CC(=O)Nc1cccc(F)c1)C(=O)c1ccccc1Sc1ccccc1C#N	-4	2	11	21	.	.
CCOC(=O)C1Nc2ccc(C(F)(F)F)cc2C2c3ccccc3CC12 (centres undefined)	-9	-4	57*	0	27	53*
CCC1c2ccccc2C(=O)C1C(N)=O (centres undefined)	.	3	.	.	.	.
CC1CCCC(NC(=O)COC(=O)c2cc3ccccc3oc2=O)C1C (centres undefined)	12	10	10	43	.	.
Fc1ccc(Nc2ncnc3sc4c(c23)CCC4)cc1	21	17	43*	47	3	28
Cc1ccc(C(=O)Oc2ccc(Cl)c3cccnc23)cc1[N+](=O)[O-]	10	-19	41*	39	51*	22
O=C(NNC(=S)NC1CCCCC1)c1sc2ccccc2c1Cl	25	-34	50*	46	-4	32
CC(C)c1ccc(S(=O)(=O)/N=C2/C=CC(=O)c3ccccc32)cc1	20	.	43*	34	.	29
Cc1cc(N2CCCC2)nc(SCC(=O)c2ccccc2)n1	-4	14	18	34	3	.
CC(C)C(=O)Nc1ccc(-c2nc3ccccc3c(=O)o2)cc1	38	1	56*	37	1	41*
O=C(COC(=O)CCS(=O)(=O)c1ccccc1)Nc1cc(S(=O)(=O)N2CCCCC2)ccc1Cl	27	.	40*	38	-4	42*
CCOC(=O)C1=NN(C(=O)c2ccccc2)C(O)(c2ccc(C)cc2)C1 (centres undefined)	21	14	31	18	7	.
CC(C)c1ccc(NC(=O)COC(=O)c2cc(=O)[nH]c3ccccc23)cc1	5	18	4	-4	.	.
CCOC(=O)C1=NNC(C(=O)c2ccc(C)cc2)C1c1ccc(OC)cc1 (centres undefined)	11	-87	41*	7	-1	13
O=C(NCCN1CCN(c2ccccc2)CC1)Nc1ccccc1Br	-18	-3	8	2	1	.
NNC(=O)c1cccc(COc2ccc3c(c2)CCC3)c1	25	2	47*	48	10	19
CCOc1ccc(/C=C/C(=O)c2cc(Br)ccc(=O)c2O)cc1	.	21	.	.	.	.

Source: PubChem (several laboratories)
